Results: PubChem BioAssay (EPA / NIEHS)
The source holds several records for some structures; these can differ, active in one and inactive in another. The source made the active and inactive calls. Rule for the calls: active = hit-call score of the fitted dose curve at least 0.9, where 1 is the maximum; inactive = score below 0.9.

What was measured:
[1] = BSK_CASM3C_SRB: Viability Assessment in the BioMAP Diversity Plus: CASM3C Assay (AID 2283050); conditions: primary human coronary artery smooth muscle cells;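 note: cells exposed to compound for 24 h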
[2] = read-out: Thrombomodulin, THBD (gene 7056); experiment: BSK_CASM3C_Thrombomodulin: BioMAP Diversity Plus: CASM3C Assay for Thrombomodulin Biomarker Activity (AID 2283051); conditions: primary human coronary artery smooth muscle cells; actives raise or lower the signal;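 note: thrombomodulin protein level measured by ELISA 24 h after dosing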
[3] = read-out: Tissue Factor, F3 (gene 2152); experiment: BSK_CASM3C_TissueFactor: BioMAP Diversity Plus: CASM3C Assay for Tissue Factor Biomarker Activity (AID 2283052); conditions: primary human coronary artery smooth muscle cells; actives raise or lower the signal;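 note: cell surface tissue factor protein level read by ELISA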
[4] = read-out: Interferon-gamma inducible Protein 10 (IP10), CXCL10 (gene 3627); experiment: BSK_hDFCGF_IP10: BioMAP Diversity Plus: hDFCGF Assay for Interferon-gamma inducible Protein 10 (IP10) Biomarker Activity (AID 2283053); conditions: primary human foreskin fibroblasts; actives raise or lower the signal
In short: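 Primary foreskin fibroblasts, human; 24 h compound exposure; IP-10 by ELISA; bidirectional fit vs DMSO.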

[5] = read-out: Urokinase-type plasminogen activator receptor (uPAR), PLAUR (gene 5329); experiment: BSK_CASM3C_uPAR: BioMAP Diversity Plus: CASM3C Assay for Urokinase-type plasminogen activator receptor (uPAR) Biomarker Activity (AID 2283054); conditions: primary human coronary artery smooth muscle cells; actives raise or lower the signal;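 note: cell-surface uPAR protein level quantified by ELISA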
[6] = read-out: Vascular cell adhesion molecule 1 (VCAM1), VCAM1 (gene 7412); experiment: BSK_CASM3C_VCAM1: BioMAP Diversity Plus: CASM3C Assay for Vascular cell adhesion molecule 1 (VCAM1) Biomarker Activity (AID 2283055); conditions: primary human coronary artery smooth muscle cells; actives raise or lower the signal;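 note: VCAM-1 protein level quantified by ELISA on the cells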
[7] = read-out: Collagen III, COL3A1 (gene 1281); experiment: BSK_hDFCGF_CollagenIII: BioMAP Diversity Plus: hDFCGF Assay for Collagen III Biomarker Activity (AID 2283056); conditions: primary human foreskin fibroblasts; actives raise or lower the signal
In short: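 hDFCGF primary human dermal fibroblasts; 24 h chemical exposure; collagen III by ELISA; bidirectional curve fit vs DMSO baseline (gain or loss of signal).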

[8] = read-out: Interleukin-8 (IL8), CXCL8 (gene 3576); experiment: BSK_hDFCGF_IL8: BioMAP Diversity Plus: hDFCGF Assay for Interleukin-8 (IL8) Biomarker Activity (AID 2283058); conditions: primary human foreskin fibroblasts; actives raise or lower the signal
In short: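 ELISA read-out of IL-8 from primary human foreskin fibroblast cultures taken 24 h after dosing; values are bidirectional fits relative to DMSO vehicle.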

[9] = BSK_hDFCGF_Proliferation: Cell Proliferation Assessment in the BioMAP Diversity Plus: hDFCGF Assay (AID 2283059); conditions: primary human foreskin fibroblasts;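 note: curves fitted for both rise and fall of signal versus DMSO baseline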
In short: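 Sub-confluent human foreskin fibroblast cultures receive test chemical […]. Relative cell number is quantified by sulforhodamine B staining (0.1%, after 10% TCA fixation) at 560 nm, with bidirectional fitting referenced to DMSO.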

[10] = read-out: Macrophage colony-stimulating factor (MCSF), CSF1 (gene 1435); experiment: BSK_hDFCGF_MCSF: BioMAP Diversity Plus: hDFCGF Assay for Macrophage colony-stimulating factor (MCSF) Biomarker Activity (AID 2283060); conditions: primary human foreskin fibroblasts; actives raise or lower the signal
In short: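 ELISA read-out of M-CSF in human dermal foreskin fibroblast cultures, 24 h after chemical dosing; gain or loss of signal fitted bidirectionally relative to DMSO baseline.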

[11] = BSK_hDFCGF_SRB: Viability Assessment in the BioMAP Diversity Plus: hDFCGF Assay (AID 2283061); conditions: primary human foreskin fibroblasts;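 note: cells exposed to compound for 24 h before the read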
In short: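 Primary human foreskin fibroblasts; 24 h post-dose; fixed 10% TCA, stained 0.1% SRB, A560 read; total protein as overt cytotoxicity measure; curves fit bidirectionally vs DMSO control.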

[12] = read-out: TIMP metallopeptidase inhibitor 1 (TIMP1), TIMP1 (gene 7076); experiment: BSK_hDFCGF_TIMP1: BioMAP Diversity Plus: hDFCGF Assay for TIMP metallopeptidase inhibitor 1 (TIMP1) Biomarker Activity (AID 2283062); conditions: primary human foreskin fibroblasts; actives raise or lower the signal
In short: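 ELISA readout of TIMP-1 from human dermal foreskin fibroblast cultures 24 h post-dosing. Curves were fitted in both directions against DMSO baseline, with SRB total-protein staining in parallel cultures as a cytotoxicity check.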

[13] = read-out: Monokine induced gamma interferon (MIG), CXCL9 (gene 4283); experiment: BSK_hDFCGF_MIG: BioMAP Diversity Plus: hDFCGF Assay for Monokine induced gamma interferon (MIG) Biomarker Activity (AID 2283063); conditions: primary human foreskin fibroblasts; actives raise or lower the signal
In short: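 Fibroblasts (human foreskin, primary) dosed, 24 h, MIG by ELISA; fit bidirectional vs DMSO.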

[14] = read-out: Matrix Metallopeptidase 1 (MMP1), MMP1 (gene 4312); experiment: BSK_hDFCGF_MMP1: BioMAP Diversity Plus: hDFCGF Assay for Matrix Metallopeptidase 1 (MMP1) Biomarker Activity (AID 2283064); conditions: primary human foreskin fibroblasts; actives raise or lower the signal
In short: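 Primary human foreskin fibroblasts in the hDFCGF system were dosed with test chemical, and MMP1 was measured by ELISA 24 h later. Values come from bidirectional curve fitting against the DMSO baseline.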

[15] = read-out: Vascular cell adhesion molecule 1 (VCAM1), VCAM1 (gene 7412); experiment: BSK_hDFCGF_VCAM1: BioMAP Diversity Plus: hDFCGF Assay for Vascular cell adhesion molecule 1 (VCAM1) Biomarker Activity (AID 2283065); conditions: primary human foreskin fibroblasts; actives raise or lower the signal
In short: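 ELISA read-out of VCAM-1 on human skin fibroblasts, 24 h post-dose; gain or loss of signal fitted bidirectionally against DMSO baseline.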

[16] = read-out: Plasminogen activator inhibitor-1 (PAI1), SERPINE1 (gene 5054); experiment: BSK_hDFCGF_PAI1: BioMAP Diversity Plus: hDFCGF Assay for Plasminogen activator inhibitor-1 (PAI1) Biomarker Activity (AID 2283066); conditions: primary human foreskin fibroblasts; actives raise or lower the signal
In short: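 Primary dermal fibroblasts (human foreskin), hDFCGF system; compound 24 h; PAI-1 by ELISA; bidirectional fit vs DMSO control.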

[17] = read-out: Intercellular Adhesion Molecule 1 (ICAM1), ICAM1 (gene 3383); experiment: BSK_KF3CT_ICAM1: BioMAP Diversity Plus: KF3CT Assay for Intercellular Adhesion Molecule 1 (ICAM1) Biomarker Activity (AID 2283067); conditions: primary human keratinocytes with fibroblasts; actives raise or lower the signal
In short: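 ELISA readout of ICAM-1; KF3CT human skin co-culture (keratinocytes + foreskin fibroblasts), 24 h post-dose; gain/loss fit vs DMSO baseline.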

[18] = read-out: Interferon-gamma inducible Protein 10 (IP10), CXCL10 (gene 3627); experiment: BSK_KF3CT_IP10: BioMAP Diversity Plus: KF3CT Assay for Interferon-gamma inducible Protein 10 (IP10) Biomarker Activity (AID 2283068); conditions: primary human keratinocytes with fibroblasts; actives raise or lower the signal
In short: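 ELISA read-out of IP-10 after 24 h chemical dosing of human skin primary co-culture (keratinocytes, foreskin fibroblasts). Gain or loss of signal relative to DMSO, bidirectional curve fit.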

[19] = BSK_KF3CT_SRB: Viability Assessment in the BioMAP Diversity Plus: KF3CT Assay (AID 2283069); conditions: primary human keratinocytes with fibroblasts;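 note: total protein by sulforhodamine B staining as a cytotoxicity measure; read 24 h after compound addition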
In short: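 Human primary keratinocyte plus foreskin fibroblast co-culture exposed to chemicals for 24 h. Total protein measured by 0.1% sulforhodamine B staining after 10% TCA fixation, read at 560 nm; bidirectional fitting versus DMSO baseline.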

[20] = read-out: Epidermal growth factor receptor (EGFR), EGFR (gene 1956); experiment: BSK_hDFCGF_EGFR: BioMAP Diversity Plus: hDFCGF Assay for Epidermal growth factor receptor (EGFR) Biomarker Activity (AID 2283057); conditions: primary human foreskin fibroblasts; actives raise or lower the signal
In short: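 hDFCGF system, primary human foreskin fibroblasts; compound 24 h; EGFR measured by ELISA; DMSO = negative control/baseline; bidirectional fitting.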

Measured: AC50

CC(C)CCCCCCOC(=O)C1CCCCC1C(=O)OCCCCCCC(C)C (centres undefined)
not listed: [20]
inactive: all other assays above

C[Si](C)(C)C(F)(F)C(F)(F)C(F)(F)F
active: [11] 30 µM
inactive: [1] | [2] | [3] | [4] | [5] | [6] | [7] | [8] | [9] | [10] | [11] | [12] | [13] | [14] | [15] | [16] | [17] | [18] | [19]

Cc1ncc([C@@H](CCCCCCc2ccc3c(n2)NCCC3)CC(=O)O)cn1
active: [5] 148 nM
not listed: [20]
inactive: all other assays above

OC(CCl)CCl
not listed: [18]
inactive: all other assays above

CCOC(N)=O
not listed: [20]
inactive: all other assays above

O=C(O)[C@H](O)[C@@H](O)C(=O)O
not listed: [18]
inactive: all other assays above

OC[C@H]1O[C@@](CO)(O[C@H]2O[C@H](CO)[C@@H](O)[C@H](O)[C@H]2O)[C@@H](O)[C@@H]1O
not listed: [20]
inactive: all other assays above
